Experimental data published in PubChem BioAssay AID1159580 (chemical genetic matrix, 2015).
Values joined by “and” are separate entries in the source; they are usually repeats but may differ in a detail not shown here. Equal values may be shown once. In all, about 5,500 compounds went through this assay and about 2,000 (36%) were called active. Roughly 18% stayed inconclusive and do not appear here. Cut-off read from the data, not from the text of the source: active = normalized growth mostly below about 0.91 (no sharp cut-off); inconclusive = no clear call, values can overlap the other calls; inactive = mostly above about 0.92. Some of the results follow.

Test: chemical genetic growth profiling, strain panel (AID 1159580);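 note: tested at 20 µM; growth read once vehicle control cultures reached saturation at 30 °C; 1 = growth at the plate median or of vehicle wells; lower values mean less growth of the strain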
Details: S. cerevisiae deletion strains, growth OD

Measured: normalized growth

Nc1ccc(N=Nc2ccccc2)c(N)n1
inactive: locus YAL013W, strain DEP1, stronger effect = lower value 0.984 | locus YBR171W, strain sec66, stronger effect = lower value 0.96 | locus YBR229C, strain ROT2, stronger effect = lower value 1 | locus YCL029C, strain bik1, stronger effect = lower value 1.03 | locus YCR088W, strain abp1, stronger effect = lower value 0.945 | locus YDL005C, strain med2, stronger effect = lower value 1 | locus YDL035C, strain GPR1, stronger effect = lower value 0.932 | locus YDL040C, strain nat1, stronger effect = lower value 0.978 | locus YDL074C, strain BRE1, stronger effect = lower value 0.866 | locus YDL101C, strain DUN1, stronger effect = lower value 0.968 | locus YDL134C, strain PPH21, stronger effect = lower value 0.999 | locus YDL185W, strain tfp1, stronger effect = lower value 0.998 | locus YDR001C, strain nth1, stronger effect = lower value 1 | locus YDR101C, strain arx1, stronger effect = lower value 0.995 | locus YDR150W, strain NUM1, stronger effect = lower value 1.01 | locus YDR159W, strain sac3, stronger effect = lower value 0.884 | locus YDR162C, strain NBP2, stronger effect = lower value 0.939 | locus YDR318W, strain mcm21, stronger effect = lower value 0.951 | locus YDR388W, stronger effect = lower value 0.997 | locus YDR502C, strain sam2, stronger effect = lower value 0.954 | locus YEL037C, strain rad23, stronger effect = lower value 0.922 | locus YEL061C, strain CIN8, stronger effect = lower value 0.997 | locus YER110C, stronger effect = lower value 1.01 | locus YER155C, strain BEM2, stronger effect = lower value 1.03 | locus YER167W, strain BCK2, stronger effect = lower value 1.02 | locus YGL078C, strain dbp3, stronger effect = lower value 0.937 | locus YGL086W, strain mad1, stronger effect = lower value 0.971 | locus YGL167C, strain pmr1, stronger effect = lower value 0.977 | locus YGL248W, strain PDE1, stronger effect = lower value 0.989 | locus YGR078C, strain PAC10, stronger effect = lower value 0.918 | locus YGR229C, strain SMI1, stronger effect = lower value 0.996 | locus YGR252W, strain gcn5, stronger effect = lower value 0.943 | locus YHR030C, strain SLT2, stronger effect = lower value 0.995 and 0.956 | locus YHR079C, strain IRE1 (second series), stronger effect = lower value 0.99 | locus YHR079C, strain IRE1, stronger effect = lower value 0.965 | locus YHR094C, strain hxt1, stronger effect = lower value 1.02 | locus YHR129C, strain ARP1, stronger effect = lower value 1.01 | locus YHR200W, strain rpn10, stronger effect = lower value 0.983 | locus YIL066C, strain RNR3, stronger effect = lower value 0.956 | locus YIL073C, strain SPO22, stronger effect = lower value 0.972 | locus YIL125W, strain kgd1, stronger effect = lower value 1.02 | locus YIR030C, strain dcg1, stronger effect = lower value 1.02 | locus YJL092W, strain hpr5, stronger effect = lower value 0.945 | locus YJL095W, strain BCK1, stronger effect = lower value 0.833 and 0.952 | locus YJL115W, strain asf1, stronger effect = lower value 1.01 | locus YJL134W, strain LCB3, stronger effect = lower value 1 | locus YJL154C, strain vps35, stronger effect = lower value 0.98 | locus YJL168C, strain set2, stronger effect = lower value 1 | locus YJL187C, strain SWE1 (second series), stronger effect = lower value 0.961 | locus YJR043C, strain POL32, stronger effect = lower value 0.984 | locus YJR066W, strain TOR1, stronger effect = lower value 0.91
active: locus YAL021C, strain ccr4, stronger effect = lower value 0.597 | locus YAL026C, strain drs2, stronger effect = lower value 0.262 | locus YAL030W, strain snc1, stronger effect = lower value 0.909 | locus YBL061C, strain skt5, stronger effect = lower value 0.841 | locus YBR009C, strain hhf1, stronger effect = lower value 0.635 | locus YBR021W, strain FUR4, stronger effect = lower value 1.16 [resistant] | locus YBR023C, strain chs3, stronger effect = lower value 0.764 | locus YBR231C, strain swc5, stronger effect = lower value 0.742 | locus YBR279W, strain paf1, stronger effect = lower value 0.807 | locus YCL011C, strain gbp2, stronger effect = lower value 0.78 | locus YCL016C, strain dcc1, stronger effect = lower value 0.739 | locus YCL069W, strain vba3, stronger effect = lower value 0.725 | locus YDL192W, strain arf1, stronger effect = lower value 0.901 | locus YDR069C, strain doa4, stronger effect = lower value 0.846 | locus YDR137W, strain rgp1, stronger effect = lower value 0.351 | locus YDR195W, strain ref2 1.61 [resistant] | locus YDR297W, strain sur2, stronger effect = lower value 0.828 | locus YDR334W, strain swr1, stronger effect = lower value 0.833 | locus YDR335W, strain msn5, stronger effect = lower value 0.785 | locus YDR392W, strain spt3, stronger effect = lower value 0.6 | locus YEL003W, strain gim4, stronger effect = lower value 0.712 | locus YEL061C, strain CIN8 (second series), stronger effect = lower value 0.838 | locus YER015W, strain faa2, stronger effect = lower value 0.794 | locus YER016W, strain bim1, stronger effect = lower value 0.853 | locus YER111C, strain swi4, stronger effect = lower value 0.801 | locus YER155C, strain BEM2 (second series), stronger effect = lower value 0.226 | locus YFR010W, strain ubp6, stronger effect = lower value 0.862 | locus YGL173C, strain kem1, stronger effect = lower value 0.668 | locus YGL227W, strain vid30, stronger effect = lower value 0.83 | locus YGL240W, strain doc1, stronger effect = lower value 0.832 | locus YGL253W, strain hxk2, stronger effect = lower value 0.695 | locus YGR135W, strain pre9, stronger effect = lower value 0.854 | locus YHR013C, strain ard1, stronger effect = lower value 0.573 | locus YHR027C, strain rpn1, stronger effect = lower value 0.798 | locus YHR142W, strain chs7, stronger effect = lower value 0.543 | locus YJL095W, strain BCK1 (second series), stronger effect = lower value 0.478 | locus YJL129C, strain trk1, stronger effect = lower value 1.14 [resistant] | locus YJL164C, strain tpk1, stronger effect = lower value 0.759 | locus YJL166W, strain qcr8, stronger effect = lower value 0.494 | locus YJL187C, strain SWE1, stronger effect = lower value 0.727
